In PubChem BioAssay AID1578 (Sanford-Burnham Center for Chemical Genomics, 2009):
Hit rate of the full screen: of about 290,000 compounds, about 3,000 (1%) were called active. Many of the other results were omitted from the sample, so actives are more common in it than they were. Values without a mark were called inactive. Cut-off read from the data, not from the text of the source: active = inhibition mostly above about 36% (no sharp cut-off); inactive = mostly below about 34%.

Test: inhibition of NOD1-driven NF-kB reporter – cell-based, luminescence, uHTS, primary screen (AID 1578);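 note: HEK-293T reporter cells stimulated with the NOD1 agonist gamma-tri-DAP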
Conditions: NOD1-driven NF-kB luciferase reporter cells, at 4 µM, stronger effect = higher value

In order of falling inhibition:
1. CCc1ccc(NC(=O)c2cnn3ccccc23)cc1  50.8%
2. Cc1cc(C)cc(NC(=O)C[n+]2ccccc2)c1  45.4%
3. CCCCCCCCCCCCCCCC[n+]1cccc2ccccc21  37.4%
4. CCCCC[n+]1cccc2c3ccccc3ccc21  33.7%
5. O=C1C2C3C=CC(C3)C2C(=O)N1c1ccncc1 (configuration not stated)  29.4%
6. COc1cccc(/C=N/Nc2nc(N3CCCC3)nc(N3CCCC3)n2)c1O  29.2%
7. CC12C(=O)N(Cc3ccco3)C(=O)C1C1c3ccccc3C2c2ccccc21 (configuration not stated)  28.8%
8. Cc1ccsc1/C=C/c1ccc2ccccc2n1  27.3%
9. N#C/C(=C\C=C\c1ccccc1)C(=O)N1CCCC1  23.1%
10. Cc1ccc(N=Nc2ccc3ccccc3c2O)cc1  19%
11. Cc1ccc(NS(=O)(=O)c2cc3c4c(cccc4c2)C(=O)NC3=O)cc1  18.1%
12. CC(c1ccco1)N(C(=O)C12CC3CC(CC(C3)C1)C2)c1ccccn1 (configuration not stated)  17.1%
13. CC(C)NC(=O)CN1C(=O)C(=O)c2ccccc21  15.8%
14. CCOC(=O)c1cnc2c(C)c(Cl)ccc2c1N1CCOCC1  14.6%
15. CCCn1c(N)c(C(c2ccc(OC)cc2)N2CCN(c3ccccc3)CC2)c(=O)[nH]c1=O (configuration not stated)  10%
16. COc1ccc(C(=O)Oc2ccc(N(C)S(=O)(=O)c3ccccc3)cc2)cc1[N+](=O)[O-]  8.9%
17. O=C(CSc1nc2cccnc2n1Cc1ccccc1)NCc1ccco1  8.8%
18. C(=N\Nc1nc(N2CCCC2)nc(N2CCCC2)n1)/c1ccccc1OCc1ccccc1  7.9%
19. CN1/C(=C\C(=O)C[n+]2cccc(C(N)=O)c2)C(C)(C)c2ccccc21  7.7%
20. O=C(Nc1nc2cc3c(cc2s1)OCCO3)c1cccc(S(=O)(=O)N2CCOCC2)c1  5.8%
21. COc1ccc(Nc2cc(NCCCO)c([N+](=O)[O-])c3nonc23)cc1  4.8%
22. COc1ccc(C(C(=O)NCC2CCCO2)N(C(=O)CNC(=O)c2cccs2)c2ccc(C)cc2)cc1OC (configuration not stated)  4.3%
23. CCOC(=O)N1CCC(NC(=S)Nc2ccc3nc(N4CCN(C)CC4)cc(C)c3c2)CC1  3.9%
24. C=CCOn1c(=O)c(-c2ccc(F)cc2)[n+]([O-])c2ccccc21  3.1%
25. O=C(CN1CCCCC1)Nc1nnc(-c2ccccc2)s1  2.9%
26. Cc1ccc(-c2cc(C(F)F)n3ncc(C(=O)N4CCCCC4c4cccnc4)c3n2)cc1 (configuration not stated)  2.1%
27. Cc1ccc(Sc2cc(NCCCO)c([N+](=O)[O-])c3nonc23)cc1  2.1%
28. Cc1cccc(-n2ncc3c(N(C)Cc4ccccc4)ncnc32)c1  2.1%
29. Cc1oc(S(=O)(=O)N2CCOCC2)cc1C(=O)Nc1ccc(Cl)cc1  0.4%
30. CCCCNC(=O)[C@@H]1CSC2c3ccccc3C(=O)N21 (some centres not stated)  -0.2%
31. CC(=O)c1cccc(NC(=O)c2cnn3ccccc23)c1  -1%
32. CCC1OC2(C)OC(=N)C1(C#N)C(C#N)(C#N)C2c1ccccc1 (configuration not stated)  -1.7%
33. CC(c1ccco1)N(C(=O)C12CC3(C)CC(C)(CC(C)(C3)C1)C2)c1ccccn1 (configuration not stated)  -2%
34. NCC(=O)c1cccc2ccc[n+]([O-])c12  -2.6%
35. C/C(=N/OCC(=O)NCCCCCCNC(=O)CO/N=C(/C)c1cccs1)c1cccs1  -2.7%
36. CCc1ccc(OCC(=O)N/N=C(\C)c2ccccc2OC(F)F)cc1  -2.9%
37. COc1ccc(-c2[nH]c(-c3ccc(Cl)cc3)nc2SCC(=O)Nc2nccs2)cc1  -3.8%
38. CC(C)C(=O)N1CCC2(CC1)Oc1ccc(Cl)cc1C(=O)C21CC(c2ccc(Cl)cc2)=NO1 (configuration not stated)  -3.8%
39. COc1cc2ccc(=O)oc2c(CC=C(C)C)c1OC  -5.1%
40. COc1ccc(OC)c(-c2cc(C(=O)NCCN3CCOCC3)no2)c1  -5.6%
41. C[n+]1cccc2c(Br)ccc([O-])c21  -5.6%
42. CCOC(=O)C(CC)Sc1nnc2n1C(C)(C)Cc1ccccc1-2 (configuration not stated)  -5.8%
43. CCC(c1nnc(SCC(=O)NC23CC4CC(CC(C4)C2)C3)o1)N(C)C (configuration not stated)  -5.8%
44. CC1OC2(C)OC(=N)C1(C#N)C(C#N)(C#N)C2c1ccccc1 (configuration not stated)  -6.3%
45. O=C(Cc1ccc(F)cc1)NCCc1cnc[nH]1  -7.3%
46. Oc1cccc2ccc(/C=C/c3cccs3)nc12  -7.6%
47. Cc1ccc(OCC(=O)Nc2ccc(N3CCN(C(=O)c4ccco4)CC3)cc2)cc1C  -9.9%
48. CC1CCCCN1CCNC(=O)c1ccc2c(c1)N(Cc1ccccc1F)C(=O)c1ccccc1S2=O (configuration not stated)  -12.3%
49. O=S(=O)(Nc1ccc2cn[nH]c2c1)c1ccc(Cl)cc1  -12.5%
50. O=C1c2ccccc2NC(c2ccccc2F)N1NS(=O)(=O)c1ccccc1 (configuration not stated)  -13%
51. COc1ccc(-c2[nH]c(-c3ccc(C)cc3)nc2SCC(=O)Nc2nccs2)cc1  -13.3%
52. O=C(O)Cn1cc(C(=O)C2CC2)c2ccccc21  -13.5%
53. COc1ccc(NC(=O)c2ccccc2NC(=O)NC2CCCCC2)cc1  -14.5%
54. O=C(Nc1nc2cc3c(cc2s1)OCCO3)c1cccc(N2C(=O)CCC2=O)c1  -14.7%
55. Cc1cccc(OCc2nnc(SCc3nc4ccccc4c(=O)[nH]3)o2)c1  -16.2%
56. CCCN(Cc1cc2cc(C)ccc2[nH]c1=O)S(C)(=O)=O  -18%
57. COc1cc(/C=c2\sc3nc(-c4ccncc4)nn3c2=O)ccc1OC(C)=O  -18.6%
58. O=C(O)CC1(CC(=O)N2CCN(CCO)CC2)CCCC1  -19.8%
59. Cc1cc(S(=O)(=O)Nc2ccc3cn[nH]c3c2)c(C)cc1Cl  -20.3%
60. Cc1ccc(C(=O)n2nc(-c3ccco3)nc2N)cc1  -20.6%
61. CCOC(=O)N1CCN(C(=S)Nc2ccc3nc(N4CCN(CC)CC4)cc(C)c3c2)CC1  -21%
62. CC(CC(=O)Nc1ccc(S(=O)(=O)Nc2ncccn2)cc1)c1ccccc1 (configuration not stated)  -22.5%
63. Brc1cccc(CN2CCCCCC2)c1  -23%
64. O=C1c2ccccc2C(=O)N1CCCC(=O)N1CCCc2ccccc21  -23.6%
65. CCc1ccccc1NC(=O)Nc1ccc(F)cc1  -25.3%
66. CN1CCN(CC(=O)Nc2nnc(-c3cccs3)s2)CC1  -26.2%
67. Cc1ccccc1NC(=O)c1ccc(NS(=O)(=O)c2cc(C(C)(C)C)cc(C)c2C)cc1  -29.6%
68. CN(CCOCCOc1ccc(Cl)cc1Br)Cc1ccccc1  -30.1%
69. COc1ccc2sc3ccccc3c(=O)c2c1  -32.1%
70. Cc1ccc(N(CC(=O)Nc2ccc3c(c2)OCCO3)S(C)(=O)=O)cc1  -32.2%
71. Cc1[nH]nc(SCC(=O)NCc2ccc(Cl)cc2)c1[N+](=O)[O-]  -33.8%
72. Fc1ccc(CSc2nnc3ccccn23)c(Cl)c1  -35.7%
73. Cc1ccc(Nc2nc(-c3ccccc3)cs2)nc1  -37%
74. CCC(C)NC(=O)CN(c1ccc(OC)cc1)S(=O)(=O)c1ccccc1 (configuration not stated)  -38.9%
75. CC(C)N1CCN(Cc2nc(-c3ccccc3)cs2)CC1CCO (configuration not stated)  -44.6%
76. C/C(=C/Cc1c(O)cc2oc(C)cc(=O)c2c1O)COC1OC(CO)C(O)C(O)C1O (configuration not stated)  -47.3%
77. COc1ccc(NC(=O)CN2C(=O)NC(C)(c3ccccc3)C2=O)cc1Cl (configuration not stated)  -50.5%
78. c1ccc(Nc2nc(-c3cccs3)cs2)nc1  -50.9%
79. COC(=O)Nc1nc(-c2ccc(F)cc2)c(C)s1  -56.3%
80. CCNC(=O)Cc1c(OC)ccc2cc(Br)ccc12  -58.1%
81. Oc1c(N=Nc2ccc(F)cc2)ccc2ccccc12  -69.9%
82. COc1cccc2sc3ccc(C#Cc4ccc(N)cc4)cc3c(=O)c12  -70%

With `Cc1ccsc1/C=C/c1ccc2cccc(O)c2n1` the inhibition was 63.2% (active).
For `CCOc1cccc(/C=N/Nc2nc(N3CCCC3)nc(N3CCCC3)n2)c1O`, the inhibition was 33.4% (active).
For `COc1ccc2sc3ccccc3c(=O)c2c1OC`, the inhibition was 97.4% (active).
For `CCCCCCCCCC[n+]1cccc2c3ccccc3ccc21`, the inhibition was 64.2% (active).
For `CC(C)C1OC2(C)OC(=N)C1(C#N)C(C#N)(C#N)C2c1ccccc1` (configuration not stated), the inhibition was 78.7% (active).
With `COc1ccc(CNc2cc(NCCCO)c([N+](=O)[O-])c3nonc23)cc1` the inhibition was 48.5% (active).
For `Oc1c(N=Nc2ccccn2)ccc2ccccc12`, the inhibition was 96.4% (active).
In the case of `Cc1ccc(Nc2nc(-c3cccs3)cs2)nc1`, the inhibition is reported as 46% (active).
With `COc1ccc(-c2[nH]c(-c3ccccc3)nc2SCC(=O)Nc2nccs2)cc1` the inhibition was 82.4% (active).
For `[O-][n+]1cccc2c(Br)cc(Br)c(O)c21`, the inhibition was 86% (active).
For `CC(c1ccco1)N(C(=O)C12CC3CC(CC(C)(C3)C1)C2)c1ccccn1` (configuration not stated), the inhibition was 31.7% (active).
With `O=C(CN1CCCC1)Nc1nnc(-c2cccs2)s1` the inhibition was 74.9% (active).
With `CCOC(=O)N1CCC(NC(=S)Nc2ccc3nc(N4CCN(CC)CC4)cc(C)c3c2)CC1` the inhibition was 48.8% (active).
For `O=C1C(Cl)=C(Nc2ccc3cn[nH]c3c2)C(=O)c2ccccc21`, the inhibition was 61.1% (active).
For `CC(=O)c1ccc(NC(=O)c2cnn3ccccc23)cc1`, the inhibition was 63.1% (active).
